Compounds with a hit are over-represented: about 5% of the library has one in this group of screens.
USP10 inh – inhibitors of human USP10 deubiquitinase; purified USP10, Ub-rhodamine fluorescence, 60 min; Ubiquitin carboxyl-terminal hydrolase 10 (Homo sapiens), Q14694; inhibition, % at 20 µM; actives 1.1% (n = 47,000); AID 1645856, 2021
USP8 inh – inhibitors of human USP8 deubiquitinase; Ubiquitin carboxyl-terminal hydrolase 8 (Homo sapiens), P40818; purified USP8, Ub-rhodamine cleavage fluorescence, 30 min; inhibition, % at 20 µM; actives 4.2% (n = 47,000); AID 1645853, 2021
UCHL1 inh – inhibitors of human UCHL1 deubiquitinase. Ubiquitin carboxyl-terminal hydrolase isozyme L1 (Homo sapiens), P09936. purified UCHL1, Ub-rhodamine cleavage fluorescence. inhibition, % at 20 µM. actives 0.2% (n = 47,000)
Target sequence (P09936 whole entry, looked up): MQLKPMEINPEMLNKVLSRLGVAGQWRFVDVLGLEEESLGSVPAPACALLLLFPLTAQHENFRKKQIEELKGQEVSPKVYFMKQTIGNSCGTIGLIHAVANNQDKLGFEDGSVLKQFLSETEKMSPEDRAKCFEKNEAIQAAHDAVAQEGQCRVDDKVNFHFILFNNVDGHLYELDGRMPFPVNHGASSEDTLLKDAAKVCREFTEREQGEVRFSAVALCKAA
USP7 inh – inhibitors of human USP7 deubiquitinase | Ubiquitin carboxyl-terminal hydrolase 7 (Homo sapiens), Q93009 | purified USP7, Ub-rhodamine cleavage fluorescence | inhibition, % at 20 µM | actives 0.3% (n = 47,000) | AID 1645854, 2021
OTUD3 inh – inhibitors of human OTUD3 deubiquitinase; purified OTUD3, Ub-rhodamine fluorescence, 2 h; inhibition, % at 25 µM; actives 0.7% (n = 47,000)
* hit, by the source's call. Rule as the data show it: active = inhibition above about 30%; inactive = the rest.

Cc1c(C(=O)NCC2CCCCC2)nnn1-c1cccc2c1CCN(C1CCOCC1)C2 was read as USP10 inh -2, USP8 inh 36*, UCHL1 inh 1, USP7 inh -8 and OTUD3 inh -1.
`COc1cc(OC)c(NC(=O)Cn2c(=O)n(Cc3ccccc3Cl)c(=O)c3cc(OC)c(OC)cc32)cc1Cl` gave USP10 inh 36*, USP8 inh 26, UCHL1 inh 0, USP7 inh 3 and OTUD3 inh 24.
O=C(Cc1nnc(-c2ccc3ncccc3c2)o1)Nc1ccccc1 was read as USP10 inh -6, USP8 inh -3, UCHL1 inh 0, USP7 inh -4 and OTUD3 inh -3.
COc1ccc(-c2nc(SCC(=O)Nc3ccc(Cl)cc3F)n[nH]2)cc1 was read as USP10 inh 6, USP8 inh -32, UCHL1 inh -1, USP7 inh -6 and OTUD3 inh -4.
`Cc1nc(N2CCN(c3ccc(Cl)cc3)CC2)c2oc3ccccc3c2n1` gave USP10 inh 18, USP8 inh 63*, UCHL1 inh 2, USP7 inh 12 and OTUD3 inh 21.
`COc1cc(Cl)ccc1Nc1ncc(C(=O)Nc2ccc3c(c2)OCO3)c2ccccc12` gave USP10 inh 6, USP8 inh 39*, UCHL1 inh 2, USP7 inh 9 and OTUD3 inh 19.
For COc1ccc(CNC(=O)c2ccc(N3CCOCC3)c([N+](=O)[O-])c2)cc1 the results were USP10 inh 0, USP8 inh -77, UCHL1 inh 0, USP7 inh 4 and OTUD3 inh 16.
O=C(NCc1ccc(Cl)cc1)N1CCc2ccccc2C1 was read as USP10 inh 2, USP8 inh 10, UCHL1 inh -2, USP7 inh -52 and OTUD3 inh 0.
`CSc1nnc2c3c(c(C#N)c(Nc4ccccc4)n12)CC(C)(C)OC3` gave USP10 inh -1, USP8 inh -70, UCHL1 inh -4, USP7 inh 3 and OTUD3 inh -10.
For Cc1cn2nnc(C(=O)Nc3ccc(OC(F)(F)F)cc3)c2c(=O)[nH]1 the results were USP10 inh 24, USP8 inh 54*, UCHL1 inh 2, USP7 inh 10 and OTUD3 inh 15.
Screening O=C(NCc1ccc2c(c1)OCO2)c1nnc(C(=O)Nc2ccc(F)cc2)s1 returned USP10 inh 21, USP8 inh 10, UCHL1 inh 4, USP7 inh 12 and OTUD3 inh 6.
For O=C(Nc1ccccc1F)c1sccc1Oc1ccc([N+](=O)[O-])cc1F the results were USP10 inh 9, USP8 inh 87*, UCHL1 inh 4, USP7 inh -3 and OTUD3 inh 17.
COc1cc2c(c(OCC(=O)Nc3ccc4c(c3)OCCO4)c1)C(=O)O[C@@H](C)CCCC(=O)CCCCC2 was read as USP10 inh 32*, USP8 inh 68*, UCHL1 inh 1, USP7 inh 3 and OTUD3 inh 27.
Screening O=C(NCc1ccccc1Cl)c1cccc(Nc2nc3ccccc3n3nnnc23)c1 returned USP10 inh -7, USP8 inh -263, UCHL1 inh -58, USP7 inh -46 and OTUD3 inh -182.
`CC(C)c1ccc(/C=C/C(=O)N2CCc3ccccc3C2)cc1` gave USP10 inh 11, USP8 inh 69*, UCHL1 inh 4, USP7 inh 5 and OTUD3 inh 27.
Cc1ccc(CNC(=O)C2(C)Cn3nc(C)cc3C(=O)N2c2ccc3c(c2)OCCO3)cc1 (stereo not drawn) was read as USP10 inh -1, USP8 inh 11, UCHL1 inh 2, USP7 inh 3 and OTUD3 inh 12.
For CCOc1ccccc1N(C(=O)c1ccc2c(c1)OCCO2)C(C(=O)NC1CCCCC1)c1ccc(O)cc1 (stereo not drawn) the results were USP10 inh 1, USP8 inh -7, UCHL1 inh 1, USP7 inh 1 and OTUD3 inh -5.
`COc1ccc(-c2nc(SCC(=O)Oc3c(C)cccc3C)n3[nH]c(=O)cc3n2)cc1` gave USP10 inh 46*, USP8 inh 83*, UCHL1 inh 0, USP7 inh 0 and OTUD3 inh 14.
COc1cccc(CC(=O)N[C@@H](C)c2nc3cc(-c4ccc(F)cc4)ncn3n2)c1 was read as USP10 inh 0, USP8 inh 2, UCHL1 inh 0, USP7 inh -3 and OTUD3 inh 22.
Screening CN1CCN(c2ncnc3c2oc2ccc(Cl)cc23)CC1 returned USP10 inh 2, USP8 inh 0, UCHL1 inh 12, USP7 inh -1 and OTUD3 inh 88*.
Cc1nccnc1CCC1COCCN1C(=O)c1ccc2n[nH]nc2c1 (stereo not drawn) was read as USP10 inh 4, USP8 inh 29, UCHL1 inh 1, USP7 inh 6 and OTUD3 inh 7.
For COc1cc2ccccc2cc1C(=O)Nc1ccccc1-c1nc2ccccc2[nH]1 the results were USP10 inh 6, USP8 inh 10, UCHL1 inh 8, USP7 inh 11 and OTUD3 inh 3.
For Cc1cccc(C(=O)Nc2cccc(SC(C(=O)Nc3ccc(Cl)c(C(=O)O)c3)c3ccccc3)c2)c1 (stereo not drawn) the results were USP10 inh 69*, USP8 inh 44*, UCHL1 inh 7, USP7 inh 11 and OTUD3 inh 21.
COc1ccc(NC(=O)Cn2cc(S(=O)(=O)Cc3ccccc3)c3ccccc32)c(OC)c1 was read as USP10 inh 15, USP8 inh 33*, UCHL1 inh 1, USP7 inh 11 and OTUD3 inh 2.
For Cc1nc2ccc(C(=O)Nc3cc(Cl)cc4cccnc34)cc2nc1C the results were USP10 inh -7, USP8 inh 87*, UCHL1 inh 4, USP7 inh -9 and OTUD3 inh 9.
Cc1ccc(Nc2nc(C(=O)NCCCN3CCCC3=O)cc3occc23)cc1 was read as USP10 inh -11, USP8 inh -1, UCHL1 inh -7, USP7 inh -13 and OTUD3 inh -29.
O=C(Cn1c(=O)[nH]c2c(-c3ccccc3)c[nH]c2c1=O)NCc1ccc(Cl)cc1 was read as USP10 inh 2, USP8 inh 32*, UCHL1 inh 0, USP7 inh 9 and OTUD3 inh -7.
For COc1cc2c(=O)n(CCC(=O)NC3CCCC3)c(=O)n(CC(=O)Nc3cccc(Cl)c3)c2cc1OC the results were USP10 inh 31*, USP8 inh -29, UCHL1 inh 7, USP7 inh -7 and OTUD3 inh 24.
`O=C(Cn1nc(-c2ccccc2)cc(NC(=O)c2ccccc2)c1=O)Nc1ccc(F)cc1` gave USP10 inh 38*, USP8 inh 4, UCHL1 inh 2 and OTUD3 inh 24.
`CCc1nnc(-c2nnc(NCCOc3ccccc3OC)c3ccccc23)o1` gave USP10 inh 13, USP8 inh 66*, UCHL1 inh 1, USP7 inh 7 and OTUD3 inh 11.

Compound activity as filed in PubChem.
